# ADAM10 inh – inhibits human ADAM10. 370,000 tested, 0.62% active. recombinant ADAM10, EDANS/DABCYL FRET peptide cleavage, 3 h. AID 720582. inhibition, % at 7 µM;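 active = inhibition above a per-campaign cutoff equal to the mean of compounds falling between control-based bounds plus 3 SD, cut at about 20% in these data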
# sPLA2-III inh – Blocks human group III sPLA2 activity; AID 743126; inhibition, % at 12.2 µM; 370,000 tested, 0.56% active; QFRET BODIPY PC-A2 liposome hydrolysis, fluorescence;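 active = inhibition above mean plus 3 SD of compounds lying within the high and low control bounds, cut at about 19% in these data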
# PLCb3 inh – blocks human PLC-beta3 enzyme activity | Q01970 | 370,000 tested, 0.18% active | AID 720704 | Purified PLC-beta3, fluorogenic substrate, fluorescence | inhibition, % at 12.2 µM; in the data active = inhibition above about 11%
# PLCg1 inh – blocks human PLC-gamma1 enzyme activity | P19174 | purified PLC-gamma1, fluorogenic substrate, fluorescence | inhibition, % at 12.2 µM | 370,000 tested, 0.84% active | AID 720700; in the data active = inhibition above about 9.5%
# ADAM17 inh – inhibits human ADAM17; P78536; recombinant ADAM17, EDANS/DABCYL FRET peptide cleavage; inhibition, % at 6.95 µM; 370,000 tested, 0.83% active;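 active = inhibition above the mean of compounds lying between control limits plus 3 SD, set per campaign, cut at about 8.5% in these data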
# proKLK7 act – proKLK7 (human) activation, primary screen; P49862; purified proKLK7, EDANS-DABCYL substrate fluorescence; 100% is mature enzyme control, 0% vehicle; AID 652039; activation, % at 7 µM; 370,000 tested, 0.9% active;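 active = activation above the mean of all tested compounds plus 3 SD, computed per campaign excluding outliers beyond control limits, cut at about 13% in these data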
# KLK7 act conf – proKLK7 activation, confirmation; 3,200 tested, 68% active; activation, % at 7 µM; AID 686949; shares compounds with proKLK7 act; purified proKLK7, EDANS-DABCYL substrate fluorescence; scaled: vehicle 0, mature enzyme 100;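 active = activation, as change over the incubation, above the mean of all tested compounds plus 3 SD, cut at about 13% in these data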
# EDANS interfere – fluorescence interference counter-screen for KLK7 activators; shares compounds with proKLK7 act; EDANS-DABCYL substrate fluorescence interference, no enzyme, 4 h; solvent 0%, active enzyme control 100%; activation, % at 7 µM; 3,200 tested, 80% active;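 active = activation above the all-compound mean plus 3 SD, ignoring values outside control-based bounds, cut at about 4.8% in these data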;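 also: value is the 4 h activation minus the activation read at time zero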
# A number is an active result; - = inactive; . = no result shown. Only some compounds are listed: those with a hit (about 3.4% of all), similar ones and a draw of the others.
SMILES,ADAM10 inh,sPLA2-III inh,PLCb3 inh,PLCg1 inh,ADAM17 inh,proKLK7 act,KLK7 act conf,EDANS interfere
COCC(C)n1c(C)cc(C(=O)COC(=O)c2nc3nc(C)cc(C)n3n2)c1C (stereo not drawn),-,-,-,-,-,-,.,.
CCOC(=O)N1CCC(N2C(=O)c3ccccc3C2Nc2ccc3c(C)cc(=O)oc3c2)CC1 (stereo not drawn),-,-,-,-,-,36,-,-
COc1ccc(OC)c(N=c2oc3cc(O)ccc3cc2C(N)=O)c1,-,-,-,-,-,14,-,15
Cc1ccc(C(=O)NCc2ccco2)cc1S(=O)(=O)Nc1cccc(C)c1C,-,-,-,-,-,-,.,.
CN(C(=O)C1CCOC1)c1nnc(-c2ccncc2)s1 (stereo not drawn),-,-,-,-,-,46,65,70
CCOC(=O)[C@H]1[C@H]2COc3cc(OC)ccc3[C@@H]2N2C(=O)c3ccc(F)cc3NC(=O)[C@@]12C,-,-,-,-,-,-,.,.
Fc1ccccc1Cn1ccc2ccc(-c3ccc4ccn(Cc5ccccc5)c4c3)cc21,-,-,-,-,-,-,.,.
COCCCNC(=O)c1ccc2nc3ccccc3c(=O)n2c1,-,-,-,-,-,31,60,68
NC(=O)c1cc2ccc(O)cc2oc1=NCc1ccccc1,-,-,-,-,-,69,117,125
CCOC(=O)CSc1nc2ccc(NC(=O)CSc3nnnn3Cc3ccccc3)cc2s1,-,-,-,-,-,-,.,.
CCc1cc2c(=O)[nH]c(Cc3ccc(OC)cc3)nc2s1,-,-,-,-,-,-,.,.
c1ccc(Nc2ccccc2Nc2ccccn2)nc1,-,-,-,-,-,-,.,.
C[C@H](NC(=O)c1nc[nH]c1C(=O)NCCCCCNC(=O)OC(C)(C)C)C(=O)OCc1ccccc1,-,-,-,-,-,-,.,.
CCCCN(C(=O)CCSc1ccc(F)cc1)c1c(N)n(Cc2ccccc2)c(=O)[nH]c1=O,-,-,-,-,-,-,.,.
COC(=O)C1=C(C)N(C)C(=NCc2ccc(OC)cc2)NC1c1ccc(Cl)cc1 (stereo not drawn),-,-,-,-,-,-,.,.
Cc1cccc(CC(=O)NCCN2CCCCC2)c1,-,-,-,-,-,-,.,.
CCN1CCN(c2ccc(N3CCN(C(=O)c4ccc(Br)o4)CC3)nn2)CC1,-,-,-,-,-,19.3,-,4.4
CCOc1ccccc1Oc1c(C)oc2c(CN3CCN(CCO)CC3)c(O)ccc2c1=O,-,-,-,-,-,129,68,66
O=C(CCN1CCCCO1)N1CCCC(Nc2ccc(F)c(F)c2)C1 (stereo not drawn),-,-,-,-,-,-,.,.
CN(C)CCCN(C(=O)/C=C/c1cccs1)c1nc2ccc(F)cc2s1,-,-,-,-,-,35,154,232
Cc1ccccc1CN1CCCCC(NC(=O)c2cccc([N+](=O)[O-])c2)C1=O (stereo not drawn),-,-,-,-,-,-,.,.
CCCCOc1ccc(CSc2nnc(C)n2N)cc1[N+](=O)[O-],-,-,-,-,-,-,.,.
COc1cc2[nH]c(C(=O)NCc3ccccc3)cc2c(OC)c1OC,-,-,-,-,-,-,.,.
COc1cc(C(Nc2ccccn2)c2c(NC(=O)c3ccco3)sc(C)c2C)cc(OC)c1OC (stereo not drawn),-,-,-,-,-,26,-,-
COc1ccc2c(c1)[C@@H](NC(=O)C(F)(F)F)[C@@H]1CCCC[C@]21c1ccccc1,-,-,-,-,-,-,.,.
SMILES,ADAM10 inh,sPLA2-III inh,PLCb3 inh,PLCg1 inh,ADAM17 inh,proKLK7 act,KLK7 act conf,EDANS interfere
O=C(CC1=NC2(CCCC2)Cc2ccccc21)N1CCOCC1,-,-,-,-,-,-,.,.
COc1ccc(/C=C/C(=O)c2ccc(O)cc2)cc1,-,-,-,-,-,13,-,-
Cc1cc(NC(=O)COC(=O)CSc2nc3cc(Cl)ccc3n2Cc2ccccc2)no1,-,-,-,-,-,13,-,-
O=C1c2ccccc2NC(c2ccc(O)cc2)N1Cc1ccco1 (stereo not drawn),-,-,-,-,-,24.2,-,7.1
Cc1cc(=O)[nH]c(SCC(=O)Nc2ccc(Cl)cc2)n1,-,-,-,-,-,-,.,.
C[C@@H]1CN(S(=O)(=O)C(C)(C)C)[C@@H](CCO)/C1=C\CCO,-,-,-,-,-,-,.,.
COc1ccc(-c2cn3nc(SCC(=O)NCC4CCCO4)ccc3n2)cc1 (stereo not drawn),-,-,-,-,-,95.2,52.0,69.5
CCOc1ccc(/C=C/C(=O)N(C)CC(=O)Nc2cccc(F)c2)cc1OCC,-,-,-,-,-,106,-,-
COC(=O)c1nn(-c2ccc3c(c2)CCN3C(C)=O)cc1O,-,-,-,-,-,124,29,31
C[C@H](c1ccccc1)N1C[C@@H](COCc2ccccc2)Oc2cc(N3CC[C@@H](O)C3)ccc2S1(=O)=O,-,-,-,-,-,-,.,.
CC(C)N(C(=O)[C@H]1C[C@H](CC(=O)NCCCN(C)C)C(=O)N2CCc3c([nH]c4cc(-c5ccco5)ccc34)[C@]12C)C(C)C,-,-,-,-,-,103,73,88
COc1cc2c(C#N)c(N3CCN(C)CC3)nc(N)c2c(N)n1,-,-,-,-,-,65,48,61
Cc1cc(C)nc(N(C#N)Cc2ccc(Cl)cc2)n1,-,-,-,-,-,-,.,.
NC(=O)c1cc2ccc(O)cc2oc1=Nc1ccccc1,-,-,-,-,-,40,-,7.9
CN(C(=O)C1CCOC1)c1nnc(-c2ccccn2)s1 (stereo not drawn),-,-,-,-,-,41,50,48
O=C1OC(c2ccccc2)(c2ccccc2)c2ccccc21,-,-,-,-,-,-,.,.
COc1ccc(C2=NOC(C(=O)N3CCN(C(=O)c4ccco4)CC3)C2)cc1OC (stereo not drawn),-,-,-,-,-,-,.,.
CCCCN(CC)CCCNC(=O)c1cc2cc3ccc(C)cc3nc2o1,-,-,-,-,-,22,-,13
CS(=O)(=O)Nc1ccc(-c2cn3cccnc3n2)cc1,-,-,-,-,-,123,39,39
N#CCc1nn2c(-c3ccccc3)ccnc2c1C#N,-,-,-,-,-,14.9,-,4.7
COc1cc2c(cc1OC)C(CSc1ccccc1C(=O)O)=NC(C)(C)C2,-,-,-,-,-,14,-,5.2

# From PubChem
